# Activity calls are given as the source filed them. The calls were made as follows: active = hit-call score of the fitted dose curve at least 0.9, where 1 is the maximum; inactive = score below 0.9.
# Key:
# Details in all cases: mRNA level, 48 h; actives raise or lower the signal
# [1] = read-out: adenosine kinase (ADK) gene, ADK (gene 132); assay: LTEA_HepaRG_ADK: Life Technologies and Expression Analysis (LTEA) Assay for adenosine kinase (ADK) gene using HepaRG (AID 2283471)
# How it was run: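 HepaRG (human liver), 48 h chemical exposure, 8-pt half-log series, top 100 uM, 0.5% DMSO vehicle. Readout: ADK mRNA by qRT-PCR vs housekeeping genes; bidirectional curve fit relative to DMSO baseline.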
# [2] = read-out: BCL2L11 (gene 10018); assay: LTEA_HepaRG_BCL2L11: Life Technologies and Expression Analysis (LTEA) Assay for Bcl-2 (BCL2L11) gene using HepaRG (AID 2283473)
# How it was run: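 Read-out is BCL2L11 transcript level by qRT-PCR, normalized to three housekeeping genes and fitted bidirectionally against 0.5% DMSO vehicle. HepaRG cells received chemicals for 48 h in serum-free induction medium, 100 uM down in half-log dilutions.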
# [3] = read-out: Apolipoprotein A-V (APOA5) gene, APOA5 (gene 116519); assay: LTEA_HepaRG_APOA5: Life Technologies and Expression Analysis (LTEA) Assay for Apolipoprotein A-V (APOA5) gene using HepaRG (AID 2283474)
# How it was run: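 Readout is APOA5 transcript level by qRT-PCR on Fluidigm dynamic arrays, normalized to three housekeeping genes. HepaRG cultures received chemicals for 48 h at up to 100 uM (half-log steps, 0.5% DMSO), with gain or loss scored relative to DMSO.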
# [4] = read-out: Apoptosis regulator Bcl-2 (Homo sapiens) (UniProt P10415); assay: LTEA_HepaRG_BCL2: Life Technologies and Expression Analysis (LTEA) Assay for Bcl-2 gene using HepaRG (AID 2283475)
# How it was run: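 Each chemical was tested in duplicate on HepaRG cultures held in serum-free induction medium for 48 h, highest concentration 100 uM with half-log dilutions. Transcript levels came from multiplexed qRT-PCR, normalised to housekeeping genes; activity was scored in either direction relative to DMSO.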
# [5] = read-out: Bcl-2 (BID) gene, BID (gene 637); assay: LTEA_HepaRG_BID: Life Technologies and Expression Analysis (LTEA) Assay for Bcl-2 (BID) gene using HepaRG (AID 2283476)
# How it was run: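 Assay used HepaRG hepatic cells treated 48 h in serum-free medium with half-log dilutions from 100 uM. Endpoint: BID mRNA, qRT-PCR, normalized to ACTB/GAPDH/POLR2A.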
# [6] = read-out: Caspase-3 (Homo sapiens) (UniProt P42574); assay: LTEA_HepaRG_CASP3: Life Technologies and Expression Analysis (LTEA) Assay for cysteine-aspartic acid protease (CASP3) using HepaRG (AID 2283477)
# How it was run: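 Read-out is CASP3 mRNA level by TaqMan qRT-PCR in human HepaRG cells after 48 h chemical exposure. Eight half-log concentrations topping at 100 uM were tested in 0.5% DMSO; gain or loss was fitted relative to DMSO.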
# [7] = read-out: Cytochrome P450 (CYP24A1), CYP24A1 (gene 1591); assay: LTEA_HepaRG_CYP24A1: Life Technologies and Expression Analysis (LTEA) Assay for Cytochrome P450 (CYP24A1) using HepaRG (AID 2283478)
# How it was run: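 HepaRG, 48 h chemical exposure, 8-pt half-log CRC from 100 uM, 0.5% DMSO vehicle, duplicates. Endpoint: CYP24A1 mRNA by Fluidigm TaqMan qRT-PCR, normalized ACTB/GAPDH/POLR2A; gain/loss fit vs DMSO.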
# [8] = read-out: Cytochrome P450 (CYP1A2), CYP1A2 (gene 1544); assay: LTEA_HepaRG_CYP1A2: Life Technologies and Expression Analysis (LTEA) Assay for Cytochrome P450 (CYP1A2) using HepaRG (AID 2283479)
# How it was run: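 CYP1A2 transcript induction or loss, quantified by Fluidigm qRT-PCR against three housekeeping genes, was fitted bidirectionally against 0.5% DMSO controls. Human HepaRG cells received eight half-log concentrations from 100 uM over 48 h.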
# [9] = read-out: cysteine-aspartic acid protease (CASP8), CASP8 (gene 841); assay: LTEA_HepaRG_CASP8: Life Technologies and Expression Analysis (LTEA) Assay for cysteine-aspartic acid protease (CASP8) using HepaRG (AID 2283480)
# How it was run: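 CASP8 transcript measured by TaqMan qRT-PCR with ACTB/GAPDH/POLR2A normalization, after 48 h chemical exposure of HepaRG cells in serum-free induction medium. Eight concentrations, top 100 uM, half-log steps, 0.5% DMSO vehicle; fits in both directions versus DMSO.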
# [10] = read-out: Cytochrome P450 (CYP2B6), CYP2B6 (gene 1555); assay: LTEA_HepaRG_CYP2B6: Life Technologies and Expression Analysis (LTEA) Assay for Cytochrome P450 (CYP2B6) using HepaRG (AID 2283481)
# How it was run: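 HepaRG cells plated 48 h, switched to serum-free induction medium, then dosed 48 h (8 points, half-log from 100 uM, 0.5% DMSO). RNA isolated; CYP2B6 expression measured by qRT-PCR; gain or loss fitted relative to DMSO.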
# [11] = read-out: Cytochrome P450 2C19 (Homo sapiens) (UniProt P33261); assay: LTEA_HepaRG_CYP2C19: Life Technologies and Expression Analysis (LTEA) Assay for CYP2C19 using HepaRG (AID 2283482)
# How it was run: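 Transcript levels of CYP2C19 were quantified by qRT-PCR after HepaRG cells were treated for 48 hours with test chemicals up to 100 uM (eight half-log concentrations, 0.5% DMSO vehicle). Gain or loss of signal was fitted relative to DMSO.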
# [12] = read-out: CYP2C8 (gene 1558); assay: LTEA_HepaRG_CYP2C8: Life Technologies and Expression Analysis (LTEA) Assay for CYP2C8 using HepaRG (AID 2283483)
# How it was run: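 CYP2C8 expression measured by TaqMan qRT-PCR and normalized to three housekeeping genes. HepaRG cultures were treated for 48 h with an eight-point half-log series topping at 100 uM, vehicle 0.5% DMSO, duplicates; fitted both directions against DMSO.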
# [13] = read-out: CYP2C9 (gene 1559); assay: LTEA_HepaRG_CYP2C9: Life Technologies and Expression Analysis (LTEA) Assay for CYP2C9 using HepaRG (AID 2283484)
# How it was run: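 CYP2C9 transcript level, quantified by TaqMan qRT-PCR against three housekeeping genes, was fitted bidirectionally relative to 0.5% DMSO. HepaRG cultures were treated 48 h, in duplicate, at eight half-log concentrations topping at 100 uM.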
# [14] = read-out: CYP2E1 (gene 1571); assay: LTEA_HepaRG_CYP2E1: Life Technologies and Expression Analysis (LTEA) Assay for CYP2E1 using HepaRG (AID 2283485)
# How it was run: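 Assay uses 48 h exposure of HepaRG hepatic cells, eight concentrations to 100 uM. Expression of CYP2E1 is quantified by TaqMan qRT-PCR with ACTB, GAPDH and POLR2A normalization; curves fitted in both directions relative to vehicle.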
# [15] = read-out: CYP4A11 (gene 1579); assay: LTEA_HepaRG_CYP4A11: Life Technologies and Expression Analysis (LTEA) Assay for CYP4A11 using HepaRG (AID 2283486)
# How it was run: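 HepaRG, 48 h chem exposure, 8 conc (100 uM top, half-log), 0.5% DMSO vehicle; qRT-PCR readout, housekeeping-gene normalized; bidirectional curve fit vs DMSO baseline.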
# [16] = read-out: Cytochrome P450 3A4 (Homo sapiens) (UniProt P08684); assay: LTEA_HepaRG_CYP3A4: Life Technologies and Expression Analysis (LTEA) Assay for CYP3A4 using HepaRG (AID 2283487)
# How it was run: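 CYP3A4 transcript measured by TaqMan qRT-PCR and normalized to three housekeeping genes after 48 h chemical exposure of human HepaRG cells. Top concentration 100 uM, half-log steps, 0.5% DMSO vehicle; gain or loss fitted against DMSO baseline.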
# [17] = read-out: DNA damage-inducible transcript 3 (DDIT3), DDIT3 (gene 1649); assay: LTEA_HepaRG_DDIT3: Life Technologies and Expression Analysis (LTEA) Assay for DNA damage-inducible transcript 3 (DDIT3) using HepaRG (AID 2283488)
# How it was run: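 Eight-point concentration-response (100 uM highest, half-log dilutions) in HepaRG, 48 h, duplicate wells. Endpoint: qRT-PCR mRNA, normalized (ACTB, GAPDH, POLR2A), bidirectional fitting with DMSO as baseline.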
# [18] = read-out: Pro-epidermal growth factor (Homo sapiens) (UniProt P01133); assay: LTEA_HepaRG_EGF: Life Technologies and Expression Analysis (LTEA) Assay for Epidermal growth factor (EGF) using HepaRG (AID 2283489)
# How it was run: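 HepaRG, 48 h dosing, 100 uM top, half-log x8, 0.5% DMSO. Readout: TaqMan qRT-PCR (Fluidigm array), housekeeping-normalized. Gain or loss of signal fit vs DMSO.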
# [19] = read-out: Early growth response protein 1 (EGR1) transcription factor, EGR1 (gene 1958); assay: LTEA_HepaRG_EGR1: Life Technologies and Expression Analysis (LTEA) Assay for Early growth response protein 1 (EGR1) transcription factor using HepaRG (AID 2283490)
# How it was run: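 EGR1 transcript levels quantified by qRT-PCR (Fluidigm arrays) against three housekeeping genes after 48 h chemical exposure of HepaRG cells. Eight-point half-log series topping at 100 uM, 0.5% DMSO vehicle, analyzed for gain or loss.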
# Chain of Apoptosis regulator Bcl-2 (Homo sapiens) (P10415 whole entry, looked up): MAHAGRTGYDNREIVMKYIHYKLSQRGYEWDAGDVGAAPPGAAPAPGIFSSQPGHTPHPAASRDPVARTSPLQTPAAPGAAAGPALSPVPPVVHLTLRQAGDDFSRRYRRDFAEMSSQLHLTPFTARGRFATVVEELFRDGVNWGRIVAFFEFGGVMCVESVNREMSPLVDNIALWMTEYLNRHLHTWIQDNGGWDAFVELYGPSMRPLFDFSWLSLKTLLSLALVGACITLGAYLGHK
# Chain of Cytochrome P450 3A4 (Homo sapiens) (P08684 whole entry, looked up): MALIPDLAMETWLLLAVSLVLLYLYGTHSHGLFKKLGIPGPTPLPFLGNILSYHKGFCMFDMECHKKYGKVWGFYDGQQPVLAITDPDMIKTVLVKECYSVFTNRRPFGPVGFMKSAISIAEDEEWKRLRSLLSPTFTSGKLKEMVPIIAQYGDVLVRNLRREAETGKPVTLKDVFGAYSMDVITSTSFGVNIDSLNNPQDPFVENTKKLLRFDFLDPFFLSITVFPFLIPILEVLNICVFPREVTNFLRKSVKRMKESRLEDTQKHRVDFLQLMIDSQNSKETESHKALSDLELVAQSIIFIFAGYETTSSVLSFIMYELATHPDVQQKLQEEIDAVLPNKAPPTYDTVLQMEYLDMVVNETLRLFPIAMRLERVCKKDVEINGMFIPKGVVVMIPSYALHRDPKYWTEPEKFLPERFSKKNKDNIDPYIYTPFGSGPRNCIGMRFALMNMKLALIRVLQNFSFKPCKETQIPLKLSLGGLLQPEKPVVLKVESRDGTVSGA
# Chain of Caspase-3 (Homo sapiens) (P42574 whole entry, looked up): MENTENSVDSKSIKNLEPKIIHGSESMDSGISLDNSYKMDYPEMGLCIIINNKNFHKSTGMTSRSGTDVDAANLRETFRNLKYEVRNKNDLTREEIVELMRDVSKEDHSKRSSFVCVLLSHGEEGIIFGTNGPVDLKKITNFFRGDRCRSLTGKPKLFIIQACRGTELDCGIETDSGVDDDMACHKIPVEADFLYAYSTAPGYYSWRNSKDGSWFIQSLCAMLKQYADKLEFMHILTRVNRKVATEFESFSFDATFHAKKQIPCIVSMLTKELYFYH
# Chain of Cytochrome P450 2C19 (Homo sapiens) (P33261 whole entry, looked up): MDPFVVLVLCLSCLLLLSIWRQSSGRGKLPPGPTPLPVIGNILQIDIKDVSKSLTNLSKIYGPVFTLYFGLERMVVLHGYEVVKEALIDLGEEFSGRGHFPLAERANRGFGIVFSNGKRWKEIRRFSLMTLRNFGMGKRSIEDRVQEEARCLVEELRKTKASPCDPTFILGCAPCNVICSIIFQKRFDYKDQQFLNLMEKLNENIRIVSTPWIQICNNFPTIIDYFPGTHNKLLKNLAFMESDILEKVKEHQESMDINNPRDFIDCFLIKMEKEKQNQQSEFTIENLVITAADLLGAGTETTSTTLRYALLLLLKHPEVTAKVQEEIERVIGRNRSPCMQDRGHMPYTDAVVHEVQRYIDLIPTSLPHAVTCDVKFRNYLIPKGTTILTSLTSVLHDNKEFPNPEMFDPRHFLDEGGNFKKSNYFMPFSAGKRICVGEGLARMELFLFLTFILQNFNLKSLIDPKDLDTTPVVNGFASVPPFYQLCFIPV
structure (smiles),measurement,setting,value
CC(O)CC(C)(C)O (stereo unspecified),outcome,[1],inactive
same,outcome,[2],inactive
same,outcome,[3],inactive
same,outcome,[4],inactive
same,outcome,[5],inactive
same,outcome,[6],inactive
same,outcome,[7],inactive
same,outcome,[8],inactive
same,outcome,[9],inactive
same,outcome,[10],inactive
same,outcome,[11],inactive
same,outcome,[12],inactive
same,outcome,[13],inactive
same,outcome,[14],inactive
same,outcome,[15],inactive
same,outcome,[16],inactive
same,outcome,[17],inactive
same,outcome,[18],inactive
same,outcome,[19],inactive
O=c1ccc2ccccc2o1,outcome,[1],inactive
same,outcome,[2],inactive
same,outcome,[3],inactive
same,outcome,[4],inactive
same,outcome,[5],inactive
same,outcome,[6],inactive
same,outcome,[7],inactive
same,outcome,[8],inactive
same,outcome,[9],inactive
same,AC50,[10],40.3 µM (active)
same,outcome,[11],inactive
same,outcome,[12],inactive
same,outcome,[13],inactive
same,AC50,[14],50 µM (active)
same,outcome,[15],inactive
same,outcome,[16],inactive
same,outcome,[17],inactive
same,outcome,[18],inactive
same,outcome,[19],inactive
CC/C(=C(/CC)c1ccc(O)cc1)c1ccc(O)cc1,AC50,[1],94.1 µM (active)
same,AC50,[2],88.8 µM (active)
same,AC50,[3],50 µM (active)
same,outcome,[4],inactive
same,outcome,[5],inactive
same,AC50,[6],93 µM (active)
same,outcome,[7],inactive
same,AC50,[9],93.2 µM (active)
same,AC50,[10],82.4 µM (active)
same,outcome,[12],inactive
same,AC50,[14],82.1 µM (active)
same,AC50,[15],83.4 µM (active)
same,AC50,[17],67.6 µM (active)
same,outcome,[18],inactive
same,AC50,[19],77.4 µM (active)
Cc1ccc(C(C)C)cc1,outcome,[1],inactive
same,outcome,[2],inactive
same,outcome,[3],inactive
same,outcome,[4],inactive
same,outcome,[5],inactive
same,outcome,[6],inactive
same,outcome,[7],inactive
same,outcome,[8],inactive
same,outcome,[9],inactive
same,outcome,[10],inactive
same,outcome,[12],inactive
same,outcome,[13],inactive
same,outcome,[14],inactive
same,outcome,[15],inactive
same,outcome,[16],inactive
same,outcome,[17],inactive
same,outcome,[18],inactive
same,outcome,[19],inactive

# — PubChem BioAssay (EPA / NIEHS)
